Results from the supplement of paper PMC8728848.
The entries come from a sample that favours the strongest signals as a whole.

Key:
Experiment in all cases: glycan array binding signal (z-score within array); higher = stronger binding
Settings in all cases: glycan notation: IUPAC condensed, linker removed
[1] = target: Fuc(a1-2)Gal(b1-3)GlcNAc(b1-2)Man(a1-3)[Fuc(a1-2)Gal(b1-3)GlcNAc(b1-2)Man(a1-6)]Man(b1-4)GlcNAc(b1-4)GlcNAc
Procedure, shortened: (§1)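 Negative Z-scores can be read as non-binding. The Z-score is calculated within each array and then averaged across arrays of one protein sequence at different concentrations or buffers and across linkers. Arrays, 3228 in all, were curated from the Consortium for Functional Glycomics database and kept only where the protein sequence was available.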

[2] = target: Fuc(a1-2)Gal(b1-3)GlcNAc(b1-3)Gal(b1-4)Glc
Procedure, shortened: as §1

[3] = target: Fuc(a1-2)Gal(b1-3)GlcNAc(b1-3)[Fuc(a1-3)[Gal(b1-4)]GlcNAc(b1-6)]Gal(b1-4)Glc
Procedure, shortened: as §1

[4] = target: Fuc(a1-2)Gal(b1-3)[Fuc(a1-4)]GlcNAc(b1-2)Man(a1-3)[Fuc(a1-2)Gal(b1-3)[Fuc(a1-4)]GlcNAc(b1-2)Man(a1-6)]Man(b1-4)GlcNAc(b1-4)GlcNAc
Procedure, shortened: as §1

Fuc(a1-2)Gal(b1-4)Glc = target: Fuc(a1-2)Gal(b1-4)Glc
Procedure, shortened: as §1

[5] = target: Fuc(a1-2)Gal(b1-4)GlcNAc(b1-2)[Fuc(a1-2)Gal(b1-4)GlcNAc(b1-4)]Man(a1-3)[Fuc(a1-2)Gal(b1-4)GlcNAc(b1-2)Man(a1-6)]Man(b1-4)GlcNAc(b1-4)GlcNAc
Procedure, shortened: as §1

[6] = target: Fuc(a1-2)Gal(b1-4)[Fuc(a1-3)]GlcNAc(b1-3)GalNAc
Procedure, shortened: as §1

[7] = target: Fuc(a1-2)[Gal(a1-3)]Gal(b1-3)GlcNAc
Procedure, shortened: as §1

[8] = target: Fuc(a1-2)[Gal(a1-3)]Gal(b1-4)GlcNAc
Procedure, shortened: as §1

[9] = target: Fuc(a1-2)[GalNAc(a1-3)]Gal(b1-3)GlcNAc(b1-2)Man(a1-3)[Fuc(a1-2)[GalNAc(a1-3)]Gal(b1-3)GlcNAc(b1-2)Man(a1-6)]Man(b1-4)GlcNAc(b1-4)[Fuc(a1-6)]GlcNAc
Procedure, shortened: as §1

[10] = target: Fuc(a1-2)[GalNAc(a1-3)]Gal(b1-4)GlcNAc
Procedure, shortened: as §1

[11] = target: Fuc(a1-2)[GalNAc(a1-3)]Gal(b1-4)GlcNAc(b1-2)Man(a1-3)[Fuc(a1-2)[GalNAc(a1-3)]Gal(b1-4)GlcNAc(b1-2)Man(a1-6)]Man(b1-4)GlcNAc(b1-4)GlcNAc
Procedure, shortened: as §1

[12] = target: Fuc(a1-3)[Gal3S(b1-4)]GlcNAc6S
Procedure, shortened: as §1

[13] = target: Gal(a1-3)Fuc(a1-2)Gal(b1-4)GlcNAc(b1-3)[Gal(a1-3)Fuc(a1-2)Gal(b1-4)GlcNAc(b1-6)]GalNAc
Procedure, shortened: as §1

Gal(a1-3)Gal(b1-4)GlcNAc = target: Gal(a1-3)Gal(b1-4)GlcNAc
Procedure, shortened: as §1

[14] = target: Gal(a1-3)[Gal(a1-4)]Gal(b1-4)GlcNAc
Procedure, shortened: as §1

Gal(a1-4)Gal(b1-4)Glc = target: Gal(a1-4)Gal(b1-4)Glc
Procedure, shortened: as §1

Gal(a1-4)Gal(b1-4)GlcNAc = target: Gal(a1-4)Gal(b1-4)GlcNAc
Procedure, shortened: as §1

[15] = target: Gal(a1-4)Gal(b1-4)GlcNAc(b1-3)Gal(b1-4)Glc
Procedure, shortened: as §1

[16] = target: Gal(b1-3)GlcNAc(b1-2)[Gal(b1-3)GlcNAc(b1-6)]Man(a1-6)[Gal(b1-3)GlcNAc(b1-2)Man(a1-3)]Man(b1-4)GlcNAc(b1-4)GlcNAc
Procedure, shortened: as §1

[17] = target: Gal(b1-3)GlcNAc(b1-3)Gal(b1-4)GlcNAc
Procedure, shortened: as §1

Gal(b1-4)Gal = target: Gal(b1-4)Gal
Procedure, shortened: as §1

Gal(b1-4)Glc6S = target: Gal(b1-4)Glc6S
Procedure, shortened: as §1

[18] = target: Gal(b1-4)GlcNAc(b1-3)Gal(b1-4)GlcNAc
Procedure, shortened: as §1

Gal(b1-6)Gal = target: Gal(b1-6)Gal
Procedure, shortened: as §1

[19] = target: Gal3S(b1-4)[Fuc(a1-3)]Glc6S
Procedure, shortened: as §1

Gal4S(b1-4)GlcNAc = target: Gal4S(b1-4)GlcNAc
Procedure, shortened: as §1

Gal6S(b1-4)Glc = target: Gal6S(b1-4)Glc
Procedure, shortened: as §1

GalNAc(b1-3)Gal = target: GalNAc(b1-3)Gal
Procedure, shortened: as §1

GalNAc(b1-4)Gal(b1-4)Glc = target: GalNAc(b1-4)Gal(b1-4)Glc
Procedure, shortened: as §1

Glc(b1-4)Glc = target: Glc(b1-4)Glc
Procedure, shortened: as §1

Glc(b1-6)Glc = target: Glc(b1-6)Glc
Procedure, shortened: as §1

[20] = target: GlcNAc(a1-6)Gal(b1-4)GlcNAc
Procedure, shortened: as §1

[21] = target: GlcNAc(b1-2)[GlcNAc(b1-4)]Man(a1-3)[GlcNAc(b1-4)][GlcNAc(b1-2)[GlcNAc(b1-6)]Man(a1-6)]Man(b1-4)GlcNAc(b1-4)GlcNAc
Procedure, shortened: as §1

[22] = target: GlcNAc(b1-4)Gal(b1-4)GlcNAc
Procedure, shortened: as §1

[23] = target: Man(a1-2)Man(a1-3)[Man(a1-2)Man(a1-6)]Man(a1-6)[Man(a1-2)Man(a1-2)Man(a1-3)]Man(b1-4)GlcNAc(b1-4)GlcNAc
Procedure, shortened: as §1

[24] = target: Man(a1-3)[Man(a1-6)]Man(a1-6)[Man(a1-2)Man(a1-3)]Man(b1-4)GlcNAc(b1-4)GlcNAc
Procedure, shortened: as §1

[25] = target: Neu5Ac(a2-3)Gal(b1-3)GalNAc(b1-3)Gal(a1-4)Gal(b1-4)Glc
Procedure, shortened: as §1

[26] = target: Neu5Ac(a2-3)Gal(b1-3)GlcNAc(b1-3)GalNAc
Procedure, shortened: as §1

[27] = target: Neu5Ac(a2-3)Gal(b1-4)GlcNAc(b1-6)[Neu5Ac(a2-3)Gal(b1-3)]GalNAc
Procedure, shortened: as §1

[28] = target: Neu5Ac(a2-3)Gal(b1-4)[Fuc(a1-3)]GlcNAc(b1-3)Gal
Procedure, shortened: as §1

[29] = target: Neu5Ac(a2-3)Gal(b1-4)[Fuc(a1-3)]GlcNAc(b1-3)GalNAc
Procedure, shortened: as §1

[30] = target: Neu5Ac(a2-6)Gal(b1-4)GlcNAc(b1-2)Man(a1-3)[Neu5Ac(a2-6)Gal(b1-4)GlcNAc(b1-2)Man(a1-6)]Man(b1-4)GlcNAc(b1-4)GlcNAc
Procedure, shortened: as §1

[31] = target: Neu5Ac(a2-6)Gal(b1-4)GlcNAc(b1-3)Gal(b1-4)GlcNAc(b1-3)Gal(b1-4)GlcNAc
Procedure, shortened: as §1

[32] = target: Neu5Ac9Ac(a2-3)Gal(b1-4)GlcNAc
Procedure, shortened: as §1

B1: DCL-1 (Homo sapiens), Q8IX05 (protein)
chain: MLRAALPALLLPLLGLAAAAVADCPSSTWIQFQDSCYIFLQEAIKVESIEDVRNQCTDHGADMISIHNEEENAFILDTLKKQWKGPDDILLGMFYDTDDASFKWFDNSNMTFDKWTDQDDDEDLVDTCAFLHIKTGEWKKGNCEVSSVEGTLCKTAIPYKRKYLSDNHILISALVIASTVILTVLGAIIWFLYKKHSDSRFTTVFSTAPQSPYNEDCVLVVGEENEYPVQFD
In the case of B1, the “glycan array binding signal (z-score)” value [1] is reported as 0.687, the “glycan array binding signal (z-score)” value [2] is reported as -0.715 and the “glycan array binding signal (z-score)” value [3] is reported as 0.156. The “glycan array binding signal (z-score)” value [4] was -0.488, the “glycan array binding signal (z-score)” value (Fuc(a1-2)Gal(b1-4)Glc) was 0.028 and the “glycan array binding signal (z-score)” value [5] was -0.471. For the same binder, the “glycan array binding signal (z-score)” value [6] was 1.87, the “glycan array binding signal (z-score)” value [7] was 3.01 and the “glycan array binding signal (z-score)” value [8] was -0.77. For the same binder, the “glycan array binding signal (z-score)” value [9] was -0.151, the “glycan array binding signal (z-score)” value [10] was -0.734 and the “glycan array binding signal (z-score)” value [11] was 0.221. For the same binder, the “glycan array binding signal (z-score)” value [12] was -0.491, the “glycan array binding signal (z-score)” value [13] was 0.69 and the “glycan array binding signal (z-score)” value (Gal(a1-3)Gal(b1-4)GlcNAc) was 0.709. The “glycan array binding signal (z-score)” value [14] was -0.245, the “glycan array binding signal (z-score)” value (Gal(a1-4)Gal(b1-4)Glc) was -0.289 and the “glycan array binding signal (z-score)” value (Gal(a1-4)Gal(b1-4)GlcNAc) was 0.053. The “glycan array binding signal (z-score)” value [15] was -0.496, the “glycan array binding signal (z-score)” value [16] was 2.22 and the “glycan array binding signal (z-score)” value [17] was -0.606. For the same binder, the “glycan array binding signal (z-score)” value (Gal(b1-4)Gal) was -0.028, the “glycan array binding signal (z-score)” value (Gal(b1-4)Glc6S) was 0.595 and the “glycan array binding signal (z-score)” value [18] was 2.35. The “glycan array binding signal (z-score)” value (Gal(b1-6)Gal) was -0.915, the “glycan array binding signal (z-score)” value [19] was 0.532 and the “glycan array binding signal (z-score)” value (Gal4S(b1-4)GlcNAc) was -0.14. For the same binder, the “glycan array binding signal (z-score)” value (Gal6S(b1-4)Glc) was 0.156, the “glycan array binding signal (z-score)” value (GalNAc(b1-3)Gal) was -0.083 and the “glycan array binding signal (z-score)” value (GalNAc(b1-4)Gal(b1-4)Glc) was -0.041. The “glycan array binding signal (z-score)” value (Glc(b1-4)Glc) was -0.786, the “glycan array binding signal (z-score)” value (Glc(b1-6)Glc) was -0.407 and the “glycan array binding signal (z-score)” value [20] was 6.83. The “glycan array binding signal (z-score)” value [21] was 0.126, the “glycan array binding signal (z-score)” value [22] was -0.427 and the “glycan array binding signal (z-score)” value [23] was 2.43. The “glycan array binding signal (z-score)” value [24] was 10.6, the “glycan array binding signal (z-score)” value [25] was 3.04 and the “glycan array binding signal (z-score)” value [26] was -0.021. The “glycan array binding signal (z-score)” value [27] was 0.223, the “glycan array binding signal (z-score)” value [28] was 0.066 and the “glycan array binding signal (z-score)” value [29] was 5.12. The “glycan array binding signal (z-score)” value [30] was 0.079, the “glycan array binding signal (z-score)” value [31] was -1.67 and the “glycan array binding signal (z-score)” value [32] was 2.38.
